Our source for the z-score and composite z-score values is PubChem BioAssay.

Each structure is given as a SMILES string. Active and inactive are the calls of the source.

The nature of test [1]: compound effects on differentiated 3T3-L1 adipocyte viability – cell-based, 3T3-L1 adipocytes, calcein-AM fluorescence, 48 h, basal, profiling panel (AID 1163). The settings on record: 3T3-L1 adipocytes viability, higher = more signal.
Test [2] in a line: compound effects on hepatocellular carcinoma cell viability – HepG2, calcein-AM fluorescence, 48 h, basal, profiling panel (AID 1164). The settings on record: higher = more signal.
Test [3] is described as follows: compound effects on multiple myeloma cell viability – MM1S, calcein-AM fluorescence, 48 h, basal, profiling panel (AID 1165).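 Also: viability of MM1S multiple myeloma cells under basal unstimulated conditions.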 The settings on record: higher = more signal.
The nature of test [4]: calcein-AM signal in unstimulated myeloma cells – cell-based, calcein-AM fluorescence, 48 h, PK04 Diversity Set, profiling panel (AID 1166).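 Also: cells grown under basal conditions without added stimulus.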 The settings on record: RPMI8226 myeloma viability, higher = more signal.
Test [5] can be described thus: JC-1 mitochondrial signal, unstimulated HepG2 cells – cell-based, JC-1 fluorescence, 24 h, 100 nL compound, profiling panel (AID 1167). The settings on record: HepG2 mitochondrial potential, higher = more signal.
The nature of test [6]: JC-1 mitochondrial signal, unstimulated adipocytes – cell-based, JC-1 fluorescence, 3T3-L1 adipocytes, 24 h, 100 nL compound, profiling panel (AID 1168). The settings on record: JC-1 mitochondrial fluorescence, higher = more signal, called active from +8 up or from −8 down.
The nature of test [7]: JC-1 mitochondrial signal, unstimulated myeloma cells – cell-based, JC-1 fluorescence, RPMI8226, 24 h, 100 nL compound, profiling panel (AID 1169). The settings on record: JC-1 mitochondrial potential fluorescence, higher = more signal.
A short description of test [8]: JC-1 mitochondrial signal, unstimulated MM1S myeloma – cell-based, JC-1 fluorescence, 24 h, 100 nL compound, profiling panel (AID 1170). As to conditions: MM1S mitochondrial potential, higher = more signal.
A short description of test [9]: resazurin metabolic signal in A549 cells – cell-based, resazurin fluorescence, 24 h, PK04 Diversity Set, profiling panel (AID 1171). As to conditions: A549 viability, higher = more signal, called active from +8 up or from −8 down. On the technique in general: Resazurin is reduced to fluorescent resorufin, in cell work by metabolically active cells.
The nature of test [10]: resazurin metabolic signal in HepG2 cells – cell-based, resazurin fluorescence, 24 h, PK04 Diversity Set, profiling panel (AID 1172). As to conditions: HepG2 viability, higher = more signal.
A short description of test [11]: budding yeast growth changes without added modifier – OD600, strain BY4716, 24 h, basal condition, primary screen (AID 1173). The settings on record: S. cerevisiae BY4716 growth, OD600, 24 h; higher = more signal, called active from +8 up or from −8 down.
A short description of test [12]: viability profiling in MM1S myeloma cells – cell-based, resazurin fluorescence, basal, 24 h, PK04 Diversity Set, profiling panel (AID 1174). The settings on record: higher = more signal, called active from +8 up or from −8 down.
Test [13] deals with Dihydroorotate dehydrogenase (quinone), mitochondrial (Plasmodium falciparum (isolate 3D7)) (UniProt Q08210). Briefly: inhibition of P. falciparum DHODH – biochemical, C-terminal His tag, absorbance 600 nm, primary screen (AID 1175).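 Also: recombinant parasite enzyme with a five histidine tag at its C terminus.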 As to conditions: PfDHODH enzyme, DCIP absorbance 600 nm; higher = more signal, called active from +8 up or from −8 down.
A short description of test [14]: growth modulation of vineyard yeast isolate – strain RM11-1a, OD600, basal, 24 h, primary screen (AID 1177).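 Also: cultures grown under basal conditions with no added stressor.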 As to conditions: S. cerevisiae RM11-1a growth, OD600, 24 h; higher = more signal, called active from +8 up or from −8 down.
A short description of test [15]: growth of efflux-deficient E. coli DRC39 – strain DRC39, OD650, 24 h, E. coli filamentation inducers, primary screen (AID 1178).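 Also: growth measured as culture turbidity by optical density at 650 nm.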 The settings on record: E. coli DRC39 acrAB, higher = more signal, called active from +8 up or from −8 down.
The nature of test [16]: growth of efflux-deficient E. coli DRC39 – strain DRC39, OD650, 48 h, E. coli filamentation inducers, primary screen (AID 1179).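 Also: screen aims at cell division blockers that make cells filament.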 The settings on record: E. coli DRC39 delta-acrAB growth, higher = more signal, called active from +8 up or from −8 down.
Test [17] is described as follows: viability profiling in RPMI8226 myeloma cells – cell-based, resazurin fluorescence, basal, 24 h, PK04 Diversity Set, profiling panel (AID 1180).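 Also: RPMI8826 multiple myeloma cell line at 5000 cells per well.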 The settings on record: higher = more signal.
Test [18] has as its target E3 ubiquitin-protein ligase XIAP (Homo sapiens) (UniProt P98170). Briefly: small molecules binding XIAP protein – biophysical, small-molecule microarray, fluorescence 635 nm, primary screen (AID 1181).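 Also: score merges 667 nm emission and signal to noise over triplicate slides.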 As to conditions: higher = more signal.
Test [19] has as its system XIP peptide (Xip251-270) binding. Briefly: XIP fragment 251-270 binding compounds – biochemical, small-molecule microarray, fluorescence 635/667 nm, 0.1 µg/mL protein, primary screen (AID 1182). As to conditions: fluorescent protein binding, 635 nm, higher = more signal, called active from +8 up or from −8 down.
In another test the test system is XIP peptide (Xip251-270). Briefly: compounds binding XIP fragment 251-270 – biochemical, small-molecule microarray, fluorescence 635/667 nm, 0.5 µg/mL protein, primary screen (AID 1183). The settings on record: fluorescence 635 nm, higher = more signal.

Sequence of Dihydroorotate dehydrogenase (quinone), mitochondrial (Plasmodium falciparum (isolate 3D7)) (Q08210 whole entry, looked up): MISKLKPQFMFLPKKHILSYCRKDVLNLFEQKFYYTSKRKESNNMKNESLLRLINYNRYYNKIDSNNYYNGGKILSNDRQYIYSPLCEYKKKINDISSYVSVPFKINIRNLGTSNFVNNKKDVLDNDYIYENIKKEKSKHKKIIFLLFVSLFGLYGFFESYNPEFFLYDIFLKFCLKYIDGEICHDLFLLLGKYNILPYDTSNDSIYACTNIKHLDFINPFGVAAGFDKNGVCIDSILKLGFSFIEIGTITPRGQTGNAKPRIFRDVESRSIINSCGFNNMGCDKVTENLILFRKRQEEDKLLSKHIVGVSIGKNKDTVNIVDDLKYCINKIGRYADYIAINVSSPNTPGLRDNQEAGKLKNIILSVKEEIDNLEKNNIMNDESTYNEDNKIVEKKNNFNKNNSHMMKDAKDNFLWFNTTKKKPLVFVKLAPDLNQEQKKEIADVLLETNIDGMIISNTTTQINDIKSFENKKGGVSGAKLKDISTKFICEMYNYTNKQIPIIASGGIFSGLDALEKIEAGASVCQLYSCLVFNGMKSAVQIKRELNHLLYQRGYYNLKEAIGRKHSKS
Sequence of E3 ubiquitin-protein ligase XIAP (Homo sapiens) (P98170 whole entry, looked up, the tested form may be a part): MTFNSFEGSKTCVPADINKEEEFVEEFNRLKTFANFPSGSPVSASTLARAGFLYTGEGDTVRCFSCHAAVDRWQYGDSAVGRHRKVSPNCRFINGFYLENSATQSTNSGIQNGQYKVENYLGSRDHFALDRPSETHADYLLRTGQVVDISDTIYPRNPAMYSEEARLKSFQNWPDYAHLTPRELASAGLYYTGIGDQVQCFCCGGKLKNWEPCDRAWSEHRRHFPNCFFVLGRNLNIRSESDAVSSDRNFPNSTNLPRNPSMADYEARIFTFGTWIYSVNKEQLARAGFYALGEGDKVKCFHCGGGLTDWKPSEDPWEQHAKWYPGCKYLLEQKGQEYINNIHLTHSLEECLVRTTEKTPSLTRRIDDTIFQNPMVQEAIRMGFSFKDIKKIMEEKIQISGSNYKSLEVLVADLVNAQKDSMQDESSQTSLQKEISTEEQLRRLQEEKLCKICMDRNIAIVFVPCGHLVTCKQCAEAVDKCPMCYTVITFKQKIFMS

For the molecule `C=CCN1C(=O)[C@@]2(O[C@@H](CCn3cc(CCO)nn3)[C@H]([Si](C)(C)c3ccc(OC)cc3)[C@H]2C)c2cc(N3C(=O)c4cccc5cccc3c45)ccc21`, the z-score in test [1] was 0.0493; in test [2], -4.79; in test [3] it was -2.73; in test [4], -4.46; in [5], -2.84; in test [6], 1.32 (inactive). In addition, the z-score is -1.15 in test [7]; -2.09 in [8]; -5.51 (inactive) in test [9]; -6.41 in [10]; -1.2 (inactive) in [11]; -9.06 (active) in test [12]. The z-score was 1.19 (inactive) in test [14], 2.37 (inactive) in test [15], 2.05 (inactive) in [16] and -6.23 in [17]. For the same molecule, the composite z-score is -0.0753 (inactive) in test [13], 0.137 in test [18], 0.254 (inactive) in [19] and 0.339 with XIP peptide (Xip251-270).
`C=C(/C(=C/C[C@H](OC(=O)c1ccncc1)c1cccc(OCCO)c1)c1cc(C(=O)OC)ccc1OC)C(C)C`: the z-score in test [1] is 1.7; in [2] it was -0.712; in [3] it was -0.026; in [4], 0.566; in test [5] it was 2.15; in test [6], 0.746 (inactive). Besides, the z-score is 0.0166 in [7]; 0.343 in test [8]; 2.01 (inactive) in test [9]; 0.731 in test [10]; -0.177 (inactive) in [11]; 1.8 (inactive) in [12]. Besides, the z-score in test [14] was -1.06 (inactive); in test [15], 1.17 (inactive); in test [16], 0.196 (inactive); in test [17], 0.987. Also, the composite z-score was -0.494 (inactive) in test [13], -0.153 in test [18], 0.236 (inactive) in test [19] and 0.256 with XIP peptide (Xip251-270).
Consider `CO[C@H]1O[C@H](CO)[C@@H](OC(=O)CCc2ccccc2)[C@@H]2OC(=O)[C@H](Cc3ccccc3)C/C=C/C[C@@H](Cc3ccccc3)C(=O)O[C@@H]12`, for which the z-score in test [1] is 0.234; in test [2], 0.62; in test [3] it was -0.0096; in test [4], 0.212; in [5], 0.443; in test [6] it was 0.886 (inactive). Also, the z-score in [7] is 0.12; in [8], 0.119; in [9] it was 1.43 (inactive); in [10] it was 1.02; in test [11], -2.53 (inactive); in test [12], 0.832 (inactive). Also, the z-score in test [14] was -0.103 (inactive); in test [15], 1.19 (inactive); in [16] it was 0.754 (inactive); in [17], 0.884. The composite z-score in test [13] is -15.6 (active); in [18], -0.039; in test [19], 1.2 (inactive); in the test with XIP peptide (Xip251-270) it was -0.0342.
With `COCCCNC(=O)[C@@]1(C)c2ccccc2C(=O)N(Cc2cc(F)cc(C(F)(F)F)c2)[C@H]1c1ccc(CO)cc1`, the z-score in test [1] was 0.604; in test [2], -0.176; in test [3] it was 0.534; in [4] it was -0.0765; in [5] it was 1.32; in test [6], 0.0832 (inactive). The z-score in [7] is -0.69; in [8], 0.659; in [9], 0.914 (inactive); in [10], -0.0724; in [11] it was 0.416 (inactive); in [12], 1.09 (inactive). Also, the z-score in [14] was 1.35 (inactive); in test [15], 1.04 (inactive); in [16], 0.359 (inactive); in test [17] it was 1.31. The composite z-score in test [13] is 0.408 (inactive); in test [18], 2.62; in test [19], -0.268 (inactive); in the test on XIP peptide (Xip251-270), -1.16.
As for `COC(=O)C(CC#Cc1ccc2c(c1)[C@]1(C(=O)N2)[C@H](C(N)=O)[C@H]2C(=O)O[C@H](c3ccccc3)[C@H](c3ccccc3)N2[C@@H]1c1ccc(O)cc1)C(=O)OC`, the z-score in [1] is 0.915; in test [2], 0.72; in test [3], 0.555; in test [4], -1.42; in test [5] it was -2.22; in [6], -0.2 (inactive). Besides, the z-score in test [7] is -1.17; in test [8], 1.25; in [9], 1.16 (inactive); in [10] it was 0.259; in test [11], -1.26 (inactive); in test [12], 1.52 (inactive). Besides, the z-score in test [14] is 0.208 (inactive); in test [15] it was 0.105 (inactive); in test [16], 0.572 (inactive); in [17] it was 1.27. The composite z-score in [13] is -0.0538 (inactive); in test [18], 0.0239; in test [19] it was 1.07 (inactive); with XIP peptide (Xip251-270), -1.13.
